From the supplement of paper PMC7156485

What was measured:
Settings in all cases: concentration: 10 µM; 24 h
HCC1569 [1] = assay: cell number relative to DMSO (% of DMSO); higher = more cells (less growth inhibition / toxicity)
Summary of the method: (§1)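 Using 384-well plates with 800 cells per well in RPMI plus 10% FBS, HCC1569 and TDF cells were exposed to compounds at 10 µM, in triplicate, for 24 h at 37 °C. Imaging of six fields per well at ×10 followed H1.0 and DAPI staining. The reported quantity, H1.0 nuclear intensity or cell number, is a median of replicates given as percent of the plate control, and HCC1569 values were smoothed for positional effects.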

TDF [2] = assay: as above
Summary of the method: as §1

TDF [3] = assay: H1.0 immunofluorescence intensity relative to DMSO (% of DMSO); higher = stronger H1.0 induction, active = 120 or more
Summary of the method: as §1

HCC1569 [4] = assay: H1.0 immunofluorescence intensity relative to DMSO (% of DMSO); higher = stronger H1.0 induction, active = 140 or more
Summary of the method: as §1
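Throughout, for H1.0 immunofluorescence intensity relative to DMSO: TDF is a line of transformed human dermal fibroblasts of mesenchymal origin.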
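Throughout, for cell number relative to DMSO: TDF denotes transformed human dermal fibroblasts of mesenchymal origin.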

SMILES | cell number (HCC1569 [1]) | cell number (TDF [2]) | H1.0 immunofluorescence intensity (TDF [3]) | H1.0 immunofluorescence intensity (HCC1569 [4])
CN(C)c1ccc(O)c2c1CC1CC3C(N(C)C)C(=O)C(C(N)=O)=C(O)C3(O)C(=O)C1=C2O.Cl (configuration not stated) [Minocycline hydrochloride] | 99 | 109 | 99.7 (inactive) | 100 (inactive)
Cl.Oc1ccc(C2CNCCc3c2cc(O)c(O)c3Cl)cc1 (configuration not stated) [Fenoldopam.HCl] | 97.6 | 97.8 | 97 (inactive) | 121 (inactive)
C=C(c1ccc(C(=O)O)cc1)c1cc2c(cc1C)C(C)(C)CCC2(C)C [Bexarotene] | 104 | 103 | 84 (inactive) | 111 (inactive)
CCCCCCCCCCCCCCCCOCC(COP(=O)([O-])OCC[N+](C)(C)C)OC(=O)NC (configuration not stated) | 103 | 95.7 | 95.7 (inactive) | 101 (inactive)
CC(=O)OCC(=O)NCCCOc1cccc(CN2CCCCC2)c1.Cl [Roxatidine acetate.HCl] | 107 | 95.7 | 103 (inactive) | 99 (inactive)
NC(=O)N1C(=O)/C(=C(\O)c2cccs2)c2cc(Cl)ccc21 | 101 | 104 | 94.8 (inactive) | 106 (inactive)
NC(=O)c1ccc2[nH]ccc2c1 | 108 | 97.1 | 101 (inactive) | 94.2 (inactive)
c1ccc(-c2[nH]ncc2-c2ccnc3ccccc23)nc1 | 98 | 107 | 94.8 (inactive) | 102 (inactive)
CC[C@H](C)C(=O)O[C@H]1C[C@H](O)C=C2C=C[C@H](C)[C@H](CC[C@@H](O)C[C@@H](O)CC(=O)[O-])[C@H]21.[Na+] | 101 | 93.2 | 95.9 (inactive) | 98.1 (inactive)
COc1cc2c(cc1OC)CC(=O)N(CCCN(C)C[C@H]1Cc3cc(OC)c(OC)cc31)CC2.Cl | 100 | 102 | 92.6 (inactive) | 97.3 (inactive)
CC1=CCCC(C)(O)C=CC(C(C)C)C(OC(=O)c2ccc(O)cc2)C1 (configuration not stated) [Feroline] | 102 | 96 | 102 (inactive) | 93.3 (inactive)
CC(=O)C1(O)CCC2C3CCC4=CC(=O)CCC4(C)C3CCC21C (configuration not stated) [17- Hydroxyprogesterone] | 104 | 96 | 94 (inactive) | 104 (inactive)
COC(=O)C1C2CC3c4[nH]c5cc(OC)ccc5c4CCN3CC2CC(OC(=O)c2cc(OC)c(OC)c(OC)c2)C1OC (configuration not stated) [Reserpine] | 99.2 | 86.3 | 101 (inactive) | 101 (inactive)
CCCCCCC=CCCCCCCCCC(=O)O [10(Z)-Heptadecenoic acid] | 99.6 | 95.4 | 101 (inactive) | 102 (inactive)
O=C1c2ccccc2-c2n[nH]c3cccc1c23 [JNK Inhibitor II] | 91.4 | 112 | 90.5 (inactive) | 144 (active)
NC/C=C/C(=O)O [(E)-4-amino-2-butenoic acid] | 97.2 | 105 | 93.2 (inactive) | 99.6 (inactive)
CC(=O)C1(O)CCC2C3CCC4=CC(=O)CCC4(C)C3CCC21C (stereo not drawn) [17alpha-hydroxyprogesterone] | 98.8 | 98.3 | 99 (inactive) | 99.8 (inactive)
NNC(=O)c1ccncc1 [Isoniazid] | 105 | 104 | 89.6 (inactive) | 110 (inactive)
